Reference: ChEMBL document CHEMBL1961873, “Compounds: GSK PKIS; Assays: Nanosyn kinase panel” (2012)

How the values were obtained:
[1] = target: Fibroblast growth factor receptor 4 (Homo sapiens) (UniProt P22455); details: at 1 µM;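 further: reported figure is the averaged percent inhibition of FGFR4, from the GSK PKIS kinase screening panel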
[2] = target: Tyrosine-protein kinase Fgr (Homo sapiens) (UniProt P09769); details: at 0.1 µM
[3] = target: Tyrosine-protein kinase Fgr (Homo sapiens) (UniProt P09769); details: at 1 µM
[4] = target: Vascular endothelial growth factor receptor 1 (Homo sapiens) (UniProt P17948); details: at 0.1 µM
[5] = target: Vascular endothelial growth factor receptor 1 (Homo sapiens) (UniProt P17948); details: at 1 µM
[6] = target: Receptor-type tyrosine-protein kinase FLT3 (Homo sapiens) (UniProt P36888); details: at 0.1 µM
[7] = target: Receptor-type tyrosine-protein kinase FLT3 (Homo sapiens) (UniProt P36888); details: at 1 µM
[8] = system: T1, Receptor-type tyrosine-protein kinase FLT3 (Homo sapiens), P36888 [D835Y]; details: at 0.1 µM
T1 sequence (whole entry): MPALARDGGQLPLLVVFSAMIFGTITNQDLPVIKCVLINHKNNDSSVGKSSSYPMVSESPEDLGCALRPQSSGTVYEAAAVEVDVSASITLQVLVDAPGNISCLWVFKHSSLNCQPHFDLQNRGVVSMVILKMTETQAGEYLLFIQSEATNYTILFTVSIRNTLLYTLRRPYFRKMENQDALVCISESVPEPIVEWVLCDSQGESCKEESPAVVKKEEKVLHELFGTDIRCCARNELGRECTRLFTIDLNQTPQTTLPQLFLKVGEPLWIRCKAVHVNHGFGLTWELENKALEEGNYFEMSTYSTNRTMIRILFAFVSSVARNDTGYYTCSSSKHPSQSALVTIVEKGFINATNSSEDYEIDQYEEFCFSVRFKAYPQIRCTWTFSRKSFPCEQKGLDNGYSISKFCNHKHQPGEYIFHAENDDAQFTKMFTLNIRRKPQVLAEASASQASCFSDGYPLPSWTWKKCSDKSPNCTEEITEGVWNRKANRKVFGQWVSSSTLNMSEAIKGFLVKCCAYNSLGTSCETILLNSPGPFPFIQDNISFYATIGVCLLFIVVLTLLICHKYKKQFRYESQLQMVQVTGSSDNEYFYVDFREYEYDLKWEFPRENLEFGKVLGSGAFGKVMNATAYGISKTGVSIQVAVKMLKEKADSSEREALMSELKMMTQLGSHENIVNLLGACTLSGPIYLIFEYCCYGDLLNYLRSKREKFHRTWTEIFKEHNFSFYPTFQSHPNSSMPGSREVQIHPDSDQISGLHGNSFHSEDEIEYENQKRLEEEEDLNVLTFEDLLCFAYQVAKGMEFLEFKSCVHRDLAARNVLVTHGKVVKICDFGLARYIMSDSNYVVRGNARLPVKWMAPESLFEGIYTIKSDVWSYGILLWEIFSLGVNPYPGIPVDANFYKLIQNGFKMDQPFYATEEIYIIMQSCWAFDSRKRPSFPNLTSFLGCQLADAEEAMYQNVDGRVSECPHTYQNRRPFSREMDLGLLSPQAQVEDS

[9] = target: Non-receptor tyrosine-protein kinase TYK2 (Homo sapiens) (UniProt P29597); details: at 1 µM;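 further: values are mean percent inhibition of TYK2 kinase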
Non-receptor tyrosine-protein kinase TYK2 (Homo sapiens), sequence (P29597 whole entry): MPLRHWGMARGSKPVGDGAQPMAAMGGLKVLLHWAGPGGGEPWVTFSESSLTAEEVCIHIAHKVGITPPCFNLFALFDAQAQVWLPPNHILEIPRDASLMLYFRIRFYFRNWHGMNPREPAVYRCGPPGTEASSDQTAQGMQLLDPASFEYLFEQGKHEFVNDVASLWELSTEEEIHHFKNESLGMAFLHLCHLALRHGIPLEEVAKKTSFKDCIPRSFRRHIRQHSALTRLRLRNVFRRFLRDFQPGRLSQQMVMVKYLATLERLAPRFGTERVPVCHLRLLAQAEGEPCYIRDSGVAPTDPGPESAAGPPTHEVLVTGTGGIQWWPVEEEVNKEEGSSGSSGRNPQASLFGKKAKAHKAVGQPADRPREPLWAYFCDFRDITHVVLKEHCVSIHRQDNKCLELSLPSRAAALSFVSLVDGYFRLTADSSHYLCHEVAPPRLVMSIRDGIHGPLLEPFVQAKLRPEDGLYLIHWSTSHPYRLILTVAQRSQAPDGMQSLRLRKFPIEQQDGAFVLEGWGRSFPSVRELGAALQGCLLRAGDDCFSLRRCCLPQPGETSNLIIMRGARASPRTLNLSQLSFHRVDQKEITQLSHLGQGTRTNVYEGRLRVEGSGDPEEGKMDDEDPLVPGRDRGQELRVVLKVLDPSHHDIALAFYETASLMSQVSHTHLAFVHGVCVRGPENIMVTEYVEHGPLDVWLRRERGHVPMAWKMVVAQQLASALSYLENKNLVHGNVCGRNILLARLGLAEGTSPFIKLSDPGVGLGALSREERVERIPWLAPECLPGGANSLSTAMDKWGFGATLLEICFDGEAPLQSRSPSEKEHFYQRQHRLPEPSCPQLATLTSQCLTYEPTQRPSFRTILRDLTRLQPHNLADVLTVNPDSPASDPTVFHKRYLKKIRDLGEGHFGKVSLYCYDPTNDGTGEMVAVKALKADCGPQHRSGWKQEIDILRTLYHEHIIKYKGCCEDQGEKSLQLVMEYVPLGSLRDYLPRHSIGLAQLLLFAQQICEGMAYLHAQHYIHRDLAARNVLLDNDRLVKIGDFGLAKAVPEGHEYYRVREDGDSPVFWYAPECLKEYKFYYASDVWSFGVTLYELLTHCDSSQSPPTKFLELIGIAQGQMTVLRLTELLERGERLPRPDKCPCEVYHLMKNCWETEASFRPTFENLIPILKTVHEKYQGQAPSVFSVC

[10] = target: T2, Tyrosine-protein kinase receptor TYRO3 (Homo sapiens) (UniProt Q06418); details: at 0.1 µM
T2 sequence (whole entry): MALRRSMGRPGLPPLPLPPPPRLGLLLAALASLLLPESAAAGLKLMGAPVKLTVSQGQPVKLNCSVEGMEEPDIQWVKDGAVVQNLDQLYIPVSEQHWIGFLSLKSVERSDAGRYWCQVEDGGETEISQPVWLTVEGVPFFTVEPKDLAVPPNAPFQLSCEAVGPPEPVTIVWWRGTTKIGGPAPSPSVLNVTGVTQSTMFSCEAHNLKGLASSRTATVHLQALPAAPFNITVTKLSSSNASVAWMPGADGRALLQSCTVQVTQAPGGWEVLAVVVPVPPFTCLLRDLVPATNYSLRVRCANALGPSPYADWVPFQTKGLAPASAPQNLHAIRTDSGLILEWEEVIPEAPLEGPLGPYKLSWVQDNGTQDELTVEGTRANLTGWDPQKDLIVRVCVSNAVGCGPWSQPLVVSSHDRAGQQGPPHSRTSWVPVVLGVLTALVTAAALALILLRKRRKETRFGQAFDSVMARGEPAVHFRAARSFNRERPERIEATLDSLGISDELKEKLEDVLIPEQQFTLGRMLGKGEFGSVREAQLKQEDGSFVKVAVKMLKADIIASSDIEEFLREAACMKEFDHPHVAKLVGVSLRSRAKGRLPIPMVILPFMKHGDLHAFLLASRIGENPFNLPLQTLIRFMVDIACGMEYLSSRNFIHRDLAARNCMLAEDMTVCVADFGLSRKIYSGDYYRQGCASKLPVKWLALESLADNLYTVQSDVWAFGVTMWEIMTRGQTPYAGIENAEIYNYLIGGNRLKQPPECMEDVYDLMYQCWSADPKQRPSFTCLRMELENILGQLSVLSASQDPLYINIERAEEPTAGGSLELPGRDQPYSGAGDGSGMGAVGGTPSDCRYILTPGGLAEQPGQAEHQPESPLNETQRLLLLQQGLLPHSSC

[11] = target: T2, Tyrosine-protein kinase receptor TYRO3 (Homo sapiens); details: at 1 µM
[12] = target: Tyrosine-protein kinase Yes (Homo sapiens) (UniProt P07947); details: at 0.1 µM
Tyrosine-protein kinase Yes (Homo sapiens), sequence (P07947 2-543 limits assumed): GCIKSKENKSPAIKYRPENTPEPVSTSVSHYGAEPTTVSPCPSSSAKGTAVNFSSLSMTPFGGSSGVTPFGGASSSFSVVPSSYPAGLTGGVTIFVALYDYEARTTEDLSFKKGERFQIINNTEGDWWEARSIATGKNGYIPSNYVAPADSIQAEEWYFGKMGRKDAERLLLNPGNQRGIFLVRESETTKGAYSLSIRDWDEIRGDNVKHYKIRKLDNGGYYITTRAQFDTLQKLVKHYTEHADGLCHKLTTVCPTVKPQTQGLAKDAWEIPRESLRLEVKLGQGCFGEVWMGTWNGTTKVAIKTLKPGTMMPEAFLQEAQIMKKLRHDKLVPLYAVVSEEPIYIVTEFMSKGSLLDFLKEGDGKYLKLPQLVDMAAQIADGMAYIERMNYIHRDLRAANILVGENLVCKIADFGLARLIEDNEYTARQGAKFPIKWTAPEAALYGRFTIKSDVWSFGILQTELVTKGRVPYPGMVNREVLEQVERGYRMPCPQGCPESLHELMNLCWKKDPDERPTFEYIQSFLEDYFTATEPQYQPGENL

[13] = target: Tyrosine-protein kinase Yes (Homo sapiens) (UniProt P07947); details: at 1 µM
[14] = target: T3, Tyrosine-protein kinase ZAP-70 (Homo sapiens) (UniProt P43403); details: at 0.1 µM
T3 sequence (whole entry): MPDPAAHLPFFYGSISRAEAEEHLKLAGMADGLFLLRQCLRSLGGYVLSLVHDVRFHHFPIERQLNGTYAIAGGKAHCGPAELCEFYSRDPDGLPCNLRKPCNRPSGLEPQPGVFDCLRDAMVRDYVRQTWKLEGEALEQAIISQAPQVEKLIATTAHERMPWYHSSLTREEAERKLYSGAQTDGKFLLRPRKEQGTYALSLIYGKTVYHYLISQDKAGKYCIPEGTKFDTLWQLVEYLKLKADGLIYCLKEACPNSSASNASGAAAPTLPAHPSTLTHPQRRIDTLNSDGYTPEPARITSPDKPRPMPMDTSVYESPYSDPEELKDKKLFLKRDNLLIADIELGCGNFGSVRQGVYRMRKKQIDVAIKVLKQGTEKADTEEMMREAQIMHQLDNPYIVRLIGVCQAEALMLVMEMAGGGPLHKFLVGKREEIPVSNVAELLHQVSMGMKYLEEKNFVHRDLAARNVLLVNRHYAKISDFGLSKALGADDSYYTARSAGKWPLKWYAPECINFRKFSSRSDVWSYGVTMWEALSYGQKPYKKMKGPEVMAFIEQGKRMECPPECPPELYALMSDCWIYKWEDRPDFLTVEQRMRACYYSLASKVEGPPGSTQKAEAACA

[15] = target: T3, Tyrosine-protein kinase ZAP-70 (Homo sapiens); details: at 1 µM
[16] = target: Serine/threonine-protein kinase B-raf (Homo sapiens) (UniProt P15056); details: at 0.1 µM
Serine/threonine-protein kinase B-raf (Homo sapiens), sequence (P15056 whole entry): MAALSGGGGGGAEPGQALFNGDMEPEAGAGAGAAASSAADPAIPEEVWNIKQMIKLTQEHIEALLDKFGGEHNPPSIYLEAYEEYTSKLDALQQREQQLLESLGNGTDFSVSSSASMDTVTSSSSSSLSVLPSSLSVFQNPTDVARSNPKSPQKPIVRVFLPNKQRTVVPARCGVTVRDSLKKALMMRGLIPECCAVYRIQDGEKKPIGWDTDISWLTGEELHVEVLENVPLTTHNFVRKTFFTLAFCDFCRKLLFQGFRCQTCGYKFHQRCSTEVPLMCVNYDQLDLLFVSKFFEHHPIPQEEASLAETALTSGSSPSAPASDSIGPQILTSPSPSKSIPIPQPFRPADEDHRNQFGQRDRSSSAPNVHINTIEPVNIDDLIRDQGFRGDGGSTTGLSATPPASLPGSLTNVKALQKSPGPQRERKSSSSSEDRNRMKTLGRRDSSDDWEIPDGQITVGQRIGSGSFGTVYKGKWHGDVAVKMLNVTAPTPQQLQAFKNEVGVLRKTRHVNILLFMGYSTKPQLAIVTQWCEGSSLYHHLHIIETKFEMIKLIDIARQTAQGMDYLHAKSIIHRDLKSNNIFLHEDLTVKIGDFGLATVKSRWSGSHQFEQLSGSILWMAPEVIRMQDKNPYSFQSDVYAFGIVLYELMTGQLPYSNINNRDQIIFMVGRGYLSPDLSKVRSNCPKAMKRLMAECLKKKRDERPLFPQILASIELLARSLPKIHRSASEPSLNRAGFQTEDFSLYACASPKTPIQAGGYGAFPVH

[17] = target: Serine/threonine-protein kinase B-raf (Homo sapiens) (UniProt P15056); details: at 1 µM
[18] = system: Serine/threonine-protein kinase B-raf (Homo sapiens), P15056 [V600E]; details: at 0.1 µM
Serine/threonine-protein kinase B-raf (Homo sapiens), P15056 [V600E], sequence (P15056 whole entry V600E): as the sequence (P15056 whole entry) above, with V600E counted along it

[19] = system: Serine/threonine-protein kinase B-raf (Homo sapiens), P15056 [V600E]; details: at 1 µM
[20] = target: RAF proto-oncogene serine/threonine-protein kinase (Homo sapiens) (UniProt P04049); details: at 0.1 µM;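 further: values are mean CRAF kinase inhibition from profiling of the GSK Published Kinase Inhibitor Set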
RAF proto-oncogene serine/threonine-protein kinase (Homo sapiens), sequence (P04049 whole entry): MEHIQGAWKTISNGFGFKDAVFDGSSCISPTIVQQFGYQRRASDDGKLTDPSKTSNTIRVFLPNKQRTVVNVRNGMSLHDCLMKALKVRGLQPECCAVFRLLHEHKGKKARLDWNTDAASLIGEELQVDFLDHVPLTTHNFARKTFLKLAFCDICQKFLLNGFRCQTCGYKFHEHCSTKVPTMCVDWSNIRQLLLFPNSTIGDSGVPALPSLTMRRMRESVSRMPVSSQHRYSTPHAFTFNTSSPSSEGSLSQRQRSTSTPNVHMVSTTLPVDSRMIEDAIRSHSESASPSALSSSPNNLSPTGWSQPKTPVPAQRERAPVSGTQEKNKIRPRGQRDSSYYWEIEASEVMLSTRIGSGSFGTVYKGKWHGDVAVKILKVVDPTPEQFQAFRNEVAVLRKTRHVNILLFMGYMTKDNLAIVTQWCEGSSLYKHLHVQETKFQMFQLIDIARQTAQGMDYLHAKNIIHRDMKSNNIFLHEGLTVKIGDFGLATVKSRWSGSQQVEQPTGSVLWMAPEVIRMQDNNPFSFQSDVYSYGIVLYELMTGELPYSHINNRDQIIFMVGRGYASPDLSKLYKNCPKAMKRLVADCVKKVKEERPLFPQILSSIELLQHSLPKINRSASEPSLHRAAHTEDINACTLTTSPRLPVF

Fibroblast growth factor receptor 4 (Homo sapiens), sequence (P22455 22-802 limits assumed): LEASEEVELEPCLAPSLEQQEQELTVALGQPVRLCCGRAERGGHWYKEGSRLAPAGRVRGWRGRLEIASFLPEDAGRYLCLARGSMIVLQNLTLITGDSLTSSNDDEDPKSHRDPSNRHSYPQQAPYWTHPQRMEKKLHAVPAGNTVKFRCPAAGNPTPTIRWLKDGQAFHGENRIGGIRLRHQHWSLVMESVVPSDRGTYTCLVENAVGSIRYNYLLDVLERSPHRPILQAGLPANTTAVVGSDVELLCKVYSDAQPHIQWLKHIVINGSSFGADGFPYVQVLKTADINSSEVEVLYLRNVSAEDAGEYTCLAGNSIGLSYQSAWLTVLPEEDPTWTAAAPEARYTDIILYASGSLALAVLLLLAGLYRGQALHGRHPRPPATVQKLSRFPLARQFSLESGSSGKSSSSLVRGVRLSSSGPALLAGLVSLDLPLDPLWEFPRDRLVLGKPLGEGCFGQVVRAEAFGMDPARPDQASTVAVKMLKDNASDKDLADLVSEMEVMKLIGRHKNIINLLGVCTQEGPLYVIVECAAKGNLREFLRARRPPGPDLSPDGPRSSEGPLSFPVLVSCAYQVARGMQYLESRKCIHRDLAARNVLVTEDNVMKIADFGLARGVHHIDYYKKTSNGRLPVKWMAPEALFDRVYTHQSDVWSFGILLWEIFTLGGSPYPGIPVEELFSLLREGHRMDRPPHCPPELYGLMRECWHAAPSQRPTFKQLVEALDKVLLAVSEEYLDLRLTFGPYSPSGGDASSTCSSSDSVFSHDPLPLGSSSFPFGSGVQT
Tyrosine-protein kinase Fgr (Homo sapiens), sequence (P09769 2-529 limits assumed): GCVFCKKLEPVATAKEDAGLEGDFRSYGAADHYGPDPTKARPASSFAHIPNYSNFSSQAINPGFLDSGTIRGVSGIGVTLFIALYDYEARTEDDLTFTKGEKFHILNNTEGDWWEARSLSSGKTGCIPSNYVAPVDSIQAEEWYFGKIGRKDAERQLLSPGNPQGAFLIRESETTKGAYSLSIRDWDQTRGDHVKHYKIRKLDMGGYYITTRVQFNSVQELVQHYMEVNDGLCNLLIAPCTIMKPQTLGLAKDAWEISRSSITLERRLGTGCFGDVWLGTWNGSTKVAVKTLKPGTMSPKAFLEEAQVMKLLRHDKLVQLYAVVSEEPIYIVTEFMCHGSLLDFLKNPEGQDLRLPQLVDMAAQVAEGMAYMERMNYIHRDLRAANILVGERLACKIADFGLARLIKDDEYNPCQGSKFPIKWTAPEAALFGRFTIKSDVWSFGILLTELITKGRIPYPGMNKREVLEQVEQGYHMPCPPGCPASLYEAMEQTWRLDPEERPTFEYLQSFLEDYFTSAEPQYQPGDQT

| Compound | inhibition [1] [%] | inhibition [2] [%] | inhibition [3] [%] | inhibition [4] [%] | inhibition [5] [%] | inhibition [6] [%] | inhibition [7] [%] | inhibition [8] [%] | inhibition [9] [%] | inhibition [10] [%] | inhibition [11] [%] | inhibition [12] [%] | inhibition [13] [%] | inhibition [14] [%] | inhibition [15] [%] | inhibition [16] [%] | inhibition [17] [%] | inhibition [18] [%] | inhibition [19] [%] | inhibition [20] [%] |
| --- | --- | --- | --- | --- | --- | --- | --- | --- | --- | --- | --- | --- | --- | --- | --- | --- | --- | --- | --- | --- |
| Cc1ccc(NC(=O)CC2CC2)cc1-c1ccc(C(=O)NCC2CC2)cc1 | 1.67 | 7.45 | 6.65 | -0.36 | 1.74 | 1.93 | 3.21 | -2.84 | -2.78 | 2.48 | 4.65 | 1.53 | 2.46 | -0.2 | 2.11 | 4.43 | 6.22 | 4.33 | 4.96 | 3.39 |
| [O-][S+]1CCN(Cc2ccc(-c3ccc4ncnc(Nc5ccc(OCc6ccccc6)c(Cl)c5)c4c3)o2)CC1 | -0.87 | -0.44 | 8.63 | -0.09 | 1.05 | 5.36 | 2.27 | 0.74 | -0.57 | 0.39 | 2.86 | 6.47 | 39.1 | -3.44 | 1.8 | 3.08 | 3.86 | 2.34 | 3.29 | -1.87 |
| NS(=O)(=O)c1ccc(-c2cc3ccncc3cc2OCc2ccccc2)cc1 | 4.68 | 5.99 | 4.64 | 0.22 | 2.57 | 2.19 | 2.5 | -4.03 | -0.94 | 3.82 | 4.23 | 3.11 | 3.16 | 0.37 | -0.77 | 4.65 | 6.35 | 5.61 | 4.49 | 2.9 |
| COc1cccc(-n2nc(C)c3c(N/N=C(\C)c4ccncc4)ncnc32)c1 | -0.8 | 1.55 | 4.36 | -0.52 | -0.07 | 0.32 | -1.96 | -4.92 | -0.79 | 1.37 | 2.25 | 1.18 | 0.82 | 0.82 | 2.35 | 0.14 | -1.61 | 0.28 | -0.78 | -2.44 |
| CS(=O)(=O)Nc1cccc(-c2ccc3c(NC(=O)C4CC4)n[nH]c3c2)c1 | -2.02 | -0.31 | 4.5 | -2.92 | -1.44 | 0.45 | 0.14 | -1.25 | -0.54 | 2.53 | 17.9 | 2.95 | 2.86 | 1.35 | 1.3 | 1.25 | 2.51 | 1.61 | 2.94 | 8.26 |
| OCc1ccc(-c2nc(-c3ccccn3)c(-c3ccc4c(c3)OCO4)[nH]2)cc1 | 4.36 | 3.43 | 8.26 | 0.94 | 2.09 | 3.25 | 5.93 | 0.22 | -3.23 | 3.25 | 1.02 | 1.58 | -0.01 | 1.4 | 0.81 | 5.65 | 7.13 | 6.24 | 7.48 | -1.74 |
| N#Cc1c(NC(=O)c2ccccc2F)sc2c1CCCC2 | -0.54 | 1.26 | 1.21 | -1.64 | -1.09 | 0.49 | -1.06 | -2.89 | 0.85 | -1.29 | -1.16 | 2.43 | -1.67 | -3.51 | 0.2 | -1.34 | -1.56 | -0.04 | 1.18 | -2.08 |
| CCn1c(-c2nonc2N)nc2c(C#CC(C)(C)O)nc(OCCNC)cc21 | 1.88 | 0.15 | 3.62 | 1.71 | 10.2 | 1.46 | 4.57 | -1.99 | -2.59 | 2.56 | 3.31 | 3.64 | 3.28 | 1.77 | 1.49 | 6.22 | 7.65 | 3.6 | 3.03 | 0.76 |
| CCn1c(-c2nonc2N)nc2ccc(F)cc21 | 2.77 | 4.5 | 1.73 | 3.79 | 2.76 | 2.66 | 2.44 | -1.29 | -4.18 | 3.03 | 5.61 | 4.26 | 8.39 | 3.33 | 2.76 | 8.45 | 7.77 | 9.84 | 7.05 | -0.53 |
| CS(=O)(=O)CCNCc1nc(-c2ccc3ncnc(Nc4ccc(OCc5cccc(C(F)(F)F)c5)cc4)c3c2)cs1 | 0.59 | 2.47 | 4.41 | -0.29 | -0.5 | 7.87 | 32.1 | 2.62 | -0.77 | 0.47 | 1.66 | 1.94 | 3.56 | 1.5 | 0.78 | 1.81 | 2.12 | 2.15 | -0.18 | 0.97 |
| Cc1ccc(Nc2ccnc(Nc3cccc(C(N)=O)c3)n2)cc1O | 3.08 | 52.6 | 72.8 | 69.9 | 97.8 | 18.8 | 64.5 | 30.1 | 16.9 | 13.1 | 55 | 33.5 | 78.5 | -1.9 | 6.83 | 6.53 | 10.4 | 5.95 | 8.26 | 6.98 |
| COc1ccc2ncnc(Nc3ccc(OCc4ccccc4)cc3)c2c1 | 2.59 | 3.7 | 15.4 | 0.14 | 1.06 | 0.29 | 2.85 | 1.85 | -1 | 1.22 | 3.15 | 5.76 | 22.9 | 1.97 | 1.84 | 3.6 | 2.93 | 3.51 | 2.24 | -0.56 |
| Cc1cc(O)cc(C)c1/C=C/c1cncc(C(=O)N(C)C)c1 | 2.26 | 2.92 | 9.21 | 2.21 | 3.14 | 2.14 | 2.25 | -0.23 | -2.56 | 3.45 | 2.81 | 0.44 | 1.22 | 1.81 | 2.36 | 3.04 | 3.56 | 4.11 | 3.14 | 6.23 |
